# Experimental data: PubChem BioAssay (NCATS)
# Several values for one entry are separate records, joined by “and”; a condition that tells them apart may be missing. Identical values can stand only once. Records with an inconclusive call do not appear. Entries that show only a call come without a potency. A number with no mark means an inactive call. Activity calls are given as the source filed them. Calls follow the shape of the dose curve; as a rule, active = well fitted cell-killing curve with a large enough effect; inconclusive = small, poorly fitted or top-dose-only effect, or effect the other way; inactive = no such curve, though single readings can be large or run the other way.
# Test: Viability qHTS for spleen associated tyrosine kinase inhibitor (SYKi) naive MV4-11 cells (AID 1963823); also: nearly all actives have a fitted effect of over 40% in size
# Settings: MV4-11 AML viability, CellTiter-Glo luminescence, 72 h; series mostly up to 45 µM
# From the text: Department of Medicine, Hematology/Oncology
# University Hospital Frankfurt, Germany.
# Trials have shown promising clinical activity of the selective SYK inhibitor entospletinib in patients with high expressing HOXA9/MEIS1 acute leukemias. As the development of resistance mechanisms is a common problem in the use of targeted drugs, we performed a chemical library screen to identify drug sensitivities in SYK inhibitor resistant AML cells. […] Glucocorticoids are potent immunosuppressants which work in part by inhibiting the transcription of cytokine genes.
# Described herein is a viability screen to look for activity in the SYK inhibitor naive cell line against four NCATS compound libraries (MIPE 5.0, NPC, NPACT, and Kinase) totaling 11372 compounds. Active hits were reacquired for confirmation and further secondary assay testing.
# SEQUENCE No. (e.g., 1, 2, 3, etc.); […] (e.g., Cells, Incubation, Reagent, etc.); VALUE; DESCRIPTION.
# 1; Media; 2uL; white, solid-bottom Corning assay plate.
# 2; Compounds; 23nL; Echo acoustic dispenser.
# 3; Cell; 5uL; 500 cells per well.
# 4: Incubation; 72hr; 37 C, 5% CO2, 95% humidity.
# 5; Reagent; 3uL; CellTiter-Glo reagent (Promega).
# 6; Incubation; 10min; room temperature.
# 7; Detection; Luminescence; ViewLux plate reader (PerkinElmer).
# NOTES (numbers refer to Sequence numbers above
# 1. Quantitative high-throughput screening (qHTS) of small molecule compounds was conducted on naive SYKi MV4-11 cell line.
# 2. Twenty-three nanoliter of small molecule compounds were added to each assay plates using the Echo acoustic dispenser (Beckman Coulter).
# 3. Cells were seeded into the assay plates at a final density of 500 cells in 5uL of media per well using the Multi-drop Combi dispenser.
# 4. Plates were covered with stainless steel gasketed lids and incubated for 72 hours at standard cell culture conditions.
# 5. Viability was assessed by adding 3uL of CellTiter-Glo detection reagent (Promega).
# 6. Plates were covered with gasket lids and incubated for 10 minutes at room temperature.
# 7. Luminescence was measured on a ViewLux plate reader (PerkinElmer).
# Potency is read from the fitted curve at half-maximal effect.
SMILES,Potency,viability (% of control)
CC1(C)S[C@@H]2[C@H](NC(=O)[C@H](N)c3ccccc3)C(=O)N2[C@H]1C(=O)O,inactive,–
COc1cc(Cc2cnc(N)nc2N)cc(OC)c1OC,inactive,–
C[C@H](CN(C)C)Oc1nc(Nc2cc3cccc(Cl)c3cn2)cnc1C#N,259 nM (active) and 934 nM (active),–
Oc1c(Cl)cc(Cl)c2cccnc12,5.25 µM (active),–
Cc1nnc(-c2ccc(-c3ccc(C(=O)Nc4ccc(O)c(N5CCN(C)CC5)c4)cc3)c(C)c2)o1,inactive,–
COC1=Cc2c(nc3n(c2=O)C(C)C(=O)NC3(O)C(C)C)OC=C1 (stereo not given),inactive,–
C=C1CCC[C@]2(C)C=C3OC(=O)C(C)=C3C[C@@H]12,inactive,–
C[C@@H]1Cc2c([nH]c3ccccc23)[C@@H](c2c(F)cc(/C=C/C(=O)O)cc2F)N1CC(C)(C)F,23.5 µM (active),–
O=C(Nc1nnc(-c2ccc3c(c2)OCCO3)o1)C1CCCCC1,inactive,–
CCOC(=O)N1CCC(N2CCC[C@@H](NC(=O)c3ccccc3C)C2)CC1,16.4 µM (active),–
Cc1noc(-c2ccc(CSCCC(=O)O)cc2)c1NC(=O)OC(C)c1ccccc1Cl (stereo not given),inactive,–
OC[C@@]1(O)CO[C@@H](OC[C@H]2O[C@@H](Oc3ccccc3)[C@H](O)[C@@H](O)[C@@H]2O)[C@@H]1O,inactive,–
O=C1OC(CN2CCOCC2)CN1/N=C/c1ccc([N+](=O)[O-])o1 (stereo not given),inactive,–
O=C(/C=C/c1ccc(O)c(O)c1)OC[C@H]1O[C@@H](OC2CCCCC2O)[C@H](O)[C@@H](O)[C@@H]1O (stereo not given in full),inactive,–
NCCOCCOCCNC(=O)Cc1ccc(Nc2nc(NCc3ccc(F)cc3)nc(NCC3CCCCC3)n2)cc1,2.31 µM (active),–
C=C1[C@@H]2CC[C@@H]3[C@@](CCC4C(C(=O)O)(C(=O)O)C[C@@H](O[C@@H]5O[C@H](CO)[C@@H](O)[C@H](O)[C@H]5OC(=O)CC(C)C)C[C@]43C)(C2)[C@H]1O (stereo not given in full),inactive,–
Nc1c2c(nc3ccccc13)CCCC2,inactive,–
COC(=O)C1=CO[C@@H](O[C@@H]2O[C@H](CO)[C@@H](O)[C@H](O)[C@H]2O)[C@@H]2[C@@](C)(O)[C@@H](OC(=O)/C=C/c3ccc(O)cc3)C[C@]12O,inactive,–
CC1(C)OC(=O)CC(O)C2(C)C1CC(=O)C1(C)C2C(O)CC2(C)C(c3ccoc3)OC(=O)C3OC321 (stereo not given),inactive,–
CC1(C)CC[C@]2(C(=O)O[C@@H]3O[C@H](CO)[C@@H](O)[C@H](O)[C@H]3O)CC[C@]3(C)C(=CCC4[C@@]5(C)C[C@@H](O)[C@H](O)[C@](C)(C(=O)O)C5CC[C@]43C)C2C1O (stereo not given in full),inactive,–

SMILES,Potency,viability (% of control)
CC(C)C1CCC(C(=O)N[C@H](Cc2ccccc2)C(=O)O)CC1 (stereo not given in full),inactive,–
NS(=O)(=O)c1cc(C2(O)NC(=O)c3ccccc32)ccc1Cl (stereo not given),inactive,–
COc1ccc2c(c1)[C@]1(C[C@H]1c1ccc3c(/C=C/c4ccc(CN5C[C@@H](C)O[C@@H](C)C5)cc4)n[nH]c3c1)C(=O)N2,0.105 µM (active),–
CC(C)Oc1ccc(-c2nc(-c3cccc4c3CC[C@@H]4NCCO)no2)cc1C#N,11.8 µM (active),–
CC1(C)OC(=O)C(OCC2CC2)=C1c1ccc(S(C)(=O)=O)cc1,inactive,–
CC(=O)N[C@H]1[C@H](O[C@H]2CC[C@@]3(C)C(CC[C@]4(C)C3CC=C3[C@@H]5CC(C)(C)CC[C@]5(C(=O)OC5OCC(O)C(O)C5O)CC[C@]34C)C2(C)C)O[C@H](COC2OC(C)C(O)C(OC3OC(C)C(O)C(O)C3O)C2O)[C@@H](O)[C@@H]1O (stereo not given in full),–,83.4% [at 9.25 µM]
CC(C)(C)c1nc(-c2cccc(NS(=O)(=O)c3c(F)cccc3F)c2F)c(-c2ccnc(N)n2)s1,1.84 µM (active),–
Cc1cc2ncc(C(=O)NCC(C)(C)NCC(=O)N3CCC[C@H]3C#N)cn2n1,inactive,–
C[C@@H](OC[C@@]1(c2ccccc2)CC[C@]2(CCC(=O)N2)CN1)c1cc(C(F)(F)F)cc(C(F)(F)F)c1,7.42 µM (active),–
CC1Cc2ccccc2N1NC(=O)c1ccc(Cl)c(S(N)(=O)=O)c1 (stereo not given),inactive,–
O=C(/C=C/c1ccccc1)OC[C@]12O[C@H]1[C@@H](O)[C@@H]1C=CO[C@@H](O[C@@H]3O[C@H](CO)[C@@H](O)[C@H](O)[C@H]3O)[C@@H]12,inactive,–
CC(=O)NCCc1c[nH]c2ccc(O)cc12,inactive,–
CCn1cc(C(=O)O)c(=O)c2cc(F)c(N3CCNC(C)C3)c(F)c21 (stereo not given),inactive,–
COc1ccc2nc3n[nH]c(C)c3c(NCCOCCO)c2c1,18.4 µM (active) and 9.34 µM (active),–
CNc1nc(Nc2cnn([C@H]3CCN(C4COC4)C[C@@H]3F)c2Cl)ncc1C(F)(F)F,1.3 µM (active),–
Cc1ccc(-c2c(C(=O)CF)n(CCCO)c3ncnc(N)c23)cc1,3.66 µM (active),–
O=C(O)[C@H](Cc1ccccc1)Oc1ccc(-c2ccccc2)cc1,inactive,–
CC1CCC2(NC1)OC1C(=O)C3C4CCC5CC(O[C@@H]6O[C@H](CO)[C@@H](O)[C@H](O)[C@H]6O[C@@H]6O[C@@H](C)[C@H](O)[C@@H](O)[C@H]6O)CCC5(C)C4CCC3(C)C1C2C (stereo not given in full),inactive,–
Cc1cc(O[C@@H](CCC(F)(F)F)c2ccc(C(=O)NCCC(=O)O)cc2)cc(C)c1-c1ccc(C(C)(C)C)cc1,13.2 µM (active),–
NCC[C@H](O)C(=O)N[C@@H]1C[C@H](N)[C@@H](O[C@H]2O[C@H](CN)[C@@H](O)[C@H](O)[C@@H]2O)[C@H](O)[C@@H]1O[C@H]1O[C@H](CO)[C@@H](O)[C@H](N)[C@@H]1O,–,113% [at 0.588 µM]
